Measured values published in ChEMBL document CHEMBL1201862, “PubChem BioAssay data set” (2004).
In all, about 270,000 compounds went through this assay and about 5,800 (2.1%) were called active. About 16% were inconclusive and are not listed. This is one part of a sample in which actives are shown more often than they occur. The rule behind the calls is not given here.

These compounds were tested against Microtubule-associated protein tau (Homo sapiens) (UniProt P10636) (assay: qHTS for Inhibitors of Tau Fibril Formation, Thioflavin T Binding. [Related pubchem assays: 596 ]).
Microtubule-associated protein tau (Homo sapiens), sequence (P10636 whole entry): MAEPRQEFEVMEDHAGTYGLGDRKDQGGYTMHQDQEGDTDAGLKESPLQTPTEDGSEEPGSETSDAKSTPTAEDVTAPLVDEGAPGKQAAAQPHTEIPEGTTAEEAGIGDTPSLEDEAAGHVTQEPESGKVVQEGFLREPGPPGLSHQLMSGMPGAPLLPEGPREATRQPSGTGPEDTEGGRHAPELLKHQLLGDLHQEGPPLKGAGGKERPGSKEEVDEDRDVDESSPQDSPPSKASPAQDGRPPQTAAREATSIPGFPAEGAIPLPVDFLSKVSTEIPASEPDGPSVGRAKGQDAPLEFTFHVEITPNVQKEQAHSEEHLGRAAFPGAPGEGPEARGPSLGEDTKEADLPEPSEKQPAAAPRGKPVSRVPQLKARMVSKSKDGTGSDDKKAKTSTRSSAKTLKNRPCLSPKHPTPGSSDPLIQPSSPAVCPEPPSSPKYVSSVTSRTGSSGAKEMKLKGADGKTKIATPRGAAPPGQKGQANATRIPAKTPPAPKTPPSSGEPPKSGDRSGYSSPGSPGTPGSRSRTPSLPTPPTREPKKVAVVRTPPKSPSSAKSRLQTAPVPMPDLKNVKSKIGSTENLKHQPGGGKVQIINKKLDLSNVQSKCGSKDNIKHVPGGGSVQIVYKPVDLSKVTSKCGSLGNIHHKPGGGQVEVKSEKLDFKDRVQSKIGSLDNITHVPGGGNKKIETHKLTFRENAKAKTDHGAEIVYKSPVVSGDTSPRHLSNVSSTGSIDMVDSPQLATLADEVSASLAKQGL

Question: How did the Potency turn out when Cl[Te]1(Cl)OCCO1 was run?
Answer: 5.62 µM (active)
